Assay in all cases: DAPPL (digital affinity profiling via proximity ligation, sequencing); 10 mM Tris-HCl pH 7.5, 50 mM NaCl, 1 mM DTT, 4% glycerol, room temperature, 30 min; GST-TFs on glutathione beads, 16-mer random dsDNA library, 0.1% formaldehyde crosslink after washing; high values mean tight binding
What all share (conditions): protein: recombinant; tags: N-terminal GST; dsDNA, one strand shown

One test deals with T1, FLI1 (Homo sapiens, UniProt Q01543 1-452).
T1 sequence: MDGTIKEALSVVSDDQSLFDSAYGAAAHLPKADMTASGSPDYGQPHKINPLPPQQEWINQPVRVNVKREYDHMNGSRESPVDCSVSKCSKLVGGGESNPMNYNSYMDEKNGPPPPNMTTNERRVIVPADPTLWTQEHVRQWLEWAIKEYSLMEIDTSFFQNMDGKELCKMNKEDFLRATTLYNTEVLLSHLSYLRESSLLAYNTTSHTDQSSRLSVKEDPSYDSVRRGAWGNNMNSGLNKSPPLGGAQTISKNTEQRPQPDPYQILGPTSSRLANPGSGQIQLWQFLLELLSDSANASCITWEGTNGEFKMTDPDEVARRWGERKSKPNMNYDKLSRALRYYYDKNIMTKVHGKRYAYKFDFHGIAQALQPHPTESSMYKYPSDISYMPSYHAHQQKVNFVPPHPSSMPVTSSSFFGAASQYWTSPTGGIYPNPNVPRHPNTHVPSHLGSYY
The essentials: (§1)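 Pools of DNA-barcoded human transcription factors, expressed in yeast as GST fusions on glutathione beads and combined with a tag-only sample, were incubated with 200 nmole of a 16-mer random double-stranded DNA library. Incubation took 30 min at room temperature in Tris/NaCl/DTT/glycerol buffer and was followed by washing, 0.1% formaldehyde crosslinking, proximity ligation (BsaI/T4 ligase, 1 h, 37 °C), PCR amplification and sequencing on an Illumina NextSeq500. Binding signal is the ratio of a hexamer's read frequency for a factor to its frequency for the tag-only sample.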

Another test deals with T2, ELK1 (Homo sapiens, UniProt P19419 1-428).
T2 sequence: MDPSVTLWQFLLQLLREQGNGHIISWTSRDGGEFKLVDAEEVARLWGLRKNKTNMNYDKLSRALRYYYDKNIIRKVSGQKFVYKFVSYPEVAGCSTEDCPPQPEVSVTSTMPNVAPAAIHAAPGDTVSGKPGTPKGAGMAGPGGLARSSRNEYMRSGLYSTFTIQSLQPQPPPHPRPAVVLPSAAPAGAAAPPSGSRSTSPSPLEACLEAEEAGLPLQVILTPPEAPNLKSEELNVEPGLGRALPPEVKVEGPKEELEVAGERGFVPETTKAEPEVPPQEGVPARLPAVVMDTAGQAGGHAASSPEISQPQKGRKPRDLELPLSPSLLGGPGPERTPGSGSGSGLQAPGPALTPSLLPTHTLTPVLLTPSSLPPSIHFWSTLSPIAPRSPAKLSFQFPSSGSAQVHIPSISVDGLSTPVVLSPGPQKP
In a few lines:
as §1

A further test concerns the target T3, GABPA (Homo sapiens, UniProt Q06546 1-454).
T3 sequence: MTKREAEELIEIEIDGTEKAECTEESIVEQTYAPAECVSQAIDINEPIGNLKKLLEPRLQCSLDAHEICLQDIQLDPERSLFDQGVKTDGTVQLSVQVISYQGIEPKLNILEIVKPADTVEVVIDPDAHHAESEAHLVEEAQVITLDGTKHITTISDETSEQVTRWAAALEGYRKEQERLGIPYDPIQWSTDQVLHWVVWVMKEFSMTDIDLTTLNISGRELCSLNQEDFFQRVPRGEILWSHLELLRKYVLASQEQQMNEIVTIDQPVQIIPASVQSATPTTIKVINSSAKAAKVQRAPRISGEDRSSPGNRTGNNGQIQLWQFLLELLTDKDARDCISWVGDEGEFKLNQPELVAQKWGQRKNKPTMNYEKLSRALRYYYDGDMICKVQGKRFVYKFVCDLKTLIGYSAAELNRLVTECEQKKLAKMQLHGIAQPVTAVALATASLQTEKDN
In a few lines:
as §1

In another test the target is T4, ERG (Homo sapiens, UniProt P11308 1-479).
T4 sequence: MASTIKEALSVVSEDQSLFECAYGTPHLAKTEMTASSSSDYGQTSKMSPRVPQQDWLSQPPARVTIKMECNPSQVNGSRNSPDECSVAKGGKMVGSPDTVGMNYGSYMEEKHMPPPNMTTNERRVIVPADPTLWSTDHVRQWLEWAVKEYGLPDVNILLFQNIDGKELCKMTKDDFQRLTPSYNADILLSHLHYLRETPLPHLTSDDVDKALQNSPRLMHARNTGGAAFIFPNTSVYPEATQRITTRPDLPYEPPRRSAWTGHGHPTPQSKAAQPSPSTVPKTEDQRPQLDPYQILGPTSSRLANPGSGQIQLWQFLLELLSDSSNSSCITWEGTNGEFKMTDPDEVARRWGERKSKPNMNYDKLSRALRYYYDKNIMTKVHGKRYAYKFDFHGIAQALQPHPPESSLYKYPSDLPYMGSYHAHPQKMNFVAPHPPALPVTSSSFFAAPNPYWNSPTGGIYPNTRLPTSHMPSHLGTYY
In a few lines:
as §1

In another test the target is ELF1 (Homo sapiens, UniProt P32519 1-619). The essentials: as §1
The next test concerns the target T5, EHF (Homo sapiens, UniProt Q9NZC4 1-300).
T5 sequence: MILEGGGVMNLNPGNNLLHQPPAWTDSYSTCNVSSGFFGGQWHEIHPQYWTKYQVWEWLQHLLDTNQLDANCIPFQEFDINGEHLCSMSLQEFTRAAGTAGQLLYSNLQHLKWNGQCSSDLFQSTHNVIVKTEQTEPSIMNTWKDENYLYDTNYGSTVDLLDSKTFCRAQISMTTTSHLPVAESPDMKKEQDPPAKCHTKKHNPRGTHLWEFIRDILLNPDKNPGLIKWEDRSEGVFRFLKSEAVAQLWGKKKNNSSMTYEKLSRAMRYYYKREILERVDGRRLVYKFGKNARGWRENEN
The essentials:
as §1

The next test has as its target SPI1 (Homo sapiens, UniProt P17947 1-270). In a few lines:
as §1

Another test has as its target SPIB (Homo sapiens, UniProt Q01892 1-262). The essentials: as §1
The target of the next test is T6, FEV (Homo sapiens, UniProt Q99581 1-238).
T6 sequence: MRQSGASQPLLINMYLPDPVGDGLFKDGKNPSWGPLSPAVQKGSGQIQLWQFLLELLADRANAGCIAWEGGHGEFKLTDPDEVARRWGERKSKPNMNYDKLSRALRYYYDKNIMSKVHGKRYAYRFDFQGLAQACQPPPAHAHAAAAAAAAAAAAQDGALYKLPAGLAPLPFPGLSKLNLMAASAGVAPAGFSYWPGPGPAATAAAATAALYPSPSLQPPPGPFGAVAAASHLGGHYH
The essentials:
as §1

A further test deals with ETV5 (Homo sapiens, UniProt P41161 1-510). The essentials: as §1
The next test deals with T7, SPIC (Homo sapiens, UniProt Q8N5J4 1-248).
T7 sequence: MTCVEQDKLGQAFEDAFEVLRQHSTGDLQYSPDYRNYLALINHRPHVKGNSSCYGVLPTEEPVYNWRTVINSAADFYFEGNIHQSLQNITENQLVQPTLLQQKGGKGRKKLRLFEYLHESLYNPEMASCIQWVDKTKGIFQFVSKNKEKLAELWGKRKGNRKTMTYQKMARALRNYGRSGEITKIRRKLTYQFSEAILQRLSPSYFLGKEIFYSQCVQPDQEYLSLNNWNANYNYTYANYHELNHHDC
In a few lines: as §1

In another test the target is ELF4 (Homo sapiens, UniProt Q99607 1-663). In a few lines:
as §1

For the next test, the target named is T8, ERF (Homo sapiens, UniProt P50548 1-548).
T8 sequence: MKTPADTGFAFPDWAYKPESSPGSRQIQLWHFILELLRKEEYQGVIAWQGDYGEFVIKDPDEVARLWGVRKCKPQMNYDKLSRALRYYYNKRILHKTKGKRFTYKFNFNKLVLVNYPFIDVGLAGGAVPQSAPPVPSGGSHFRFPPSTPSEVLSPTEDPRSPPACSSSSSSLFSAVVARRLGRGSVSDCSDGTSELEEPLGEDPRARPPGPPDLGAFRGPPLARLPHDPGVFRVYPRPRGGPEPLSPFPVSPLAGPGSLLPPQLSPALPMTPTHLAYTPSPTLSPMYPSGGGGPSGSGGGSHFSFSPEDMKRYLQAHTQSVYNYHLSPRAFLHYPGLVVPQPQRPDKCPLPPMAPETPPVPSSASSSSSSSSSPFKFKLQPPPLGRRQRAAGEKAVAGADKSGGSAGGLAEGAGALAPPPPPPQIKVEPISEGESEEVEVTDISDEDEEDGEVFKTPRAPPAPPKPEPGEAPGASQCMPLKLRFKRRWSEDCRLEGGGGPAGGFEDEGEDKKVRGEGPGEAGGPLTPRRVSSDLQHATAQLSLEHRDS
In a few lines: as §1

Another test has as its target T9, ETV3L (Homo sapiens, UniProt Q6ZN32 1-361).
T9 sequence: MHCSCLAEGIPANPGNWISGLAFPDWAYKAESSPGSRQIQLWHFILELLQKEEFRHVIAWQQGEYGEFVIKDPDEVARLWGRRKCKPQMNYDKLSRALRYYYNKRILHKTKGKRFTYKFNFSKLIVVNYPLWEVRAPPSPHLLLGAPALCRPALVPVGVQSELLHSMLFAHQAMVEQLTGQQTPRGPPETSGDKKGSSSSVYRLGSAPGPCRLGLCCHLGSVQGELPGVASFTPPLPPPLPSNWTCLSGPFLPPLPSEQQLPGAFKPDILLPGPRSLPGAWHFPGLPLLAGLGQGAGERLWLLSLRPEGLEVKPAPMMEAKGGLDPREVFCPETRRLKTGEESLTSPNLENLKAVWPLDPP
In a few lines: as §1

A further test deals with T10, ETS2 (Homo sapiens, UniProt P15036 1-469).
T10 sequence: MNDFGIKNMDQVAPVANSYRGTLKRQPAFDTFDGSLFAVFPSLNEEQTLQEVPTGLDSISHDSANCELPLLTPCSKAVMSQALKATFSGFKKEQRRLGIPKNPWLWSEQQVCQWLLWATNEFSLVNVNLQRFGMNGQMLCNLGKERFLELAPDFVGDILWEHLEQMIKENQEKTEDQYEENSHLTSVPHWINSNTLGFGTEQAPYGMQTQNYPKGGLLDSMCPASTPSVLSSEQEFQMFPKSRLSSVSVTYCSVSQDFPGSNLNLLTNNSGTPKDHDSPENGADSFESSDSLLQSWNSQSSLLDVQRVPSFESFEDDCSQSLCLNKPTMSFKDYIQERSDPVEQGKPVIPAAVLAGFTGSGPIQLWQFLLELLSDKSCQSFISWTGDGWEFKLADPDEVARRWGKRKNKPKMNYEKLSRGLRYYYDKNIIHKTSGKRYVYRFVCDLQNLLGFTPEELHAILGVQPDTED
In a few lines: as §1

A further test deals with T11, SPDEF (Homo sapiens, UniProt O95238 1-335).
T11 sequence: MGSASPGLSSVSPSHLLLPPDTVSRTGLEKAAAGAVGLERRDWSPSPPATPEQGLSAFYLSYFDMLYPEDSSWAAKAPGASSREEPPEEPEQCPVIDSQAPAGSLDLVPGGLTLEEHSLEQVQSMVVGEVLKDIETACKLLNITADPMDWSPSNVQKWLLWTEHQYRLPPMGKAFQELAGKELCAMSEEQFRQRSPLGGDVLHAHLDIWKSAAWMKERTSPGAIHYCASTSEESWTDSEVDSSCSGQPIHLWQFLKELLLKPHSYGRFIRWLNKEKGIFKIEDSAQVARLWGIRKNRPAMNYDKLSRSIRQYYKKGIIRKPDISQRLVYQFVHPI
The essentials:
as §1

The target in another test is T12, ETV3 (Homo sapiens, UniProt P41162-2 1-143).
T12 sequence: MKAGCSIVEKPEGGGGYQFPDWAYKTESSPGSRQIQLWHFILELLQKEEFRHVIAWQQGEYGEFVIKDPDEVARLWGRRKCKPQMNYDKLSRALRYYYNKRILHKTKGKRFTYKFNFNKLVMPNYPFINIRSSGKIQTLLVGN
In a few lines: as §1

Chain of ELF4 (Q99607 whole entry): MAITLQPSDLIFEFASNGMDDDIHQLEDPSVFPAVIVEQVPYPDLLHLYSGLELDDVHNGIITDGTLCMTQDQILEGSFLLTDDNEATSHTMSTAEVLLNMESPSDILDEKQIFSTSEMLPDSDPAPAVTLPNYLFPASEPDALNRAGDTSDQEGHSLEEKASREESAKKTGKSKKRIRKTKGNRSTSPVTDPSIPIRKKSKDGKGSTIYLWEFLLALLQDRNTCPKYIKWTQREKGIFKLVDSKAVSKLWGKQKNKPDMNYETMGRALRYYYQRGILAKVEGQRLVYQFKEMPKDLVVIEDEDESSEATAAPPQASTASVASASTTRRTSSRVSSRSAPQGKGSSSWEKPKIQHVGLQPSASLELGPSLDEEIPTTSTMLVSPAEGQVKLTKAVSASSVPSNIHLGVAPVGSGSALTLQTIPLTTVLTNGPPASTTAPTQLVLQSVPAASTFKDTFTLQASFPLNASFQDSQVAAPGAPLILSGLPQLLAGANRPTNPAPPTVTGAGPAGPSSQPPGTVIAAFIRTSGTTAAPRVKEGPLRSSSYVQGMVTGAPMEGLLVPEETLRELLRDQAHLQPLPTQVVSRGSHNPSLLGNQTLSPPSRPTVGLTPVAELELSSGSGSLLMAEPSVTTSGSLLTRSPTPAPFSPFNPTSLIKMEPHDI
Chain of ETV5 (P41161 whole entry): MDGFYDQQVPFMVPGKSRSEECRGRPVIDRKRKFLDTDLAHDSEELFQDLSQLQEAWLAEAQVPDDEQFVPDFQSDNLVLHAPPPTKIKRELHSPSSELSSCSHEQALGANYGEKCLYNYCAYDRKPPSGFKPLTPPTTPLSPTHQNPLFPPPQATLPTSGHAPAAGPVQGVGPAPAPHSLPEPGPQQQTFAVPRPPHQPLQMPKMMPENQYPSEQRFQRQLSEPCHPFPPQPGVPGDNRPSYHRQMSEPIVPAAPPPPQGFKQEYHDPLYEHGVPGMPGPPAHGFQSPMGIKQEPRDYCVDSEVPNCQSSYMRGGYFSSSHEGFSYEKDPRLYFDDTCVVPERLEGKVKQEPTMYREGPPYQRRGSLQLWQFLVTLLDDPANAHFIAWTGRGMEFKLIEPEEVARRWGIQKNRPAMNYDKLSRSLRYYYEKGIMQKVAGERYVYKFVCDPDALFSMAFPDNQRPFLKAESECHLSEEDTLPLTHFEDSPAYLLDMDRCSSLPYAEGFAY
Chain of ELF1 (P32519 whole entry): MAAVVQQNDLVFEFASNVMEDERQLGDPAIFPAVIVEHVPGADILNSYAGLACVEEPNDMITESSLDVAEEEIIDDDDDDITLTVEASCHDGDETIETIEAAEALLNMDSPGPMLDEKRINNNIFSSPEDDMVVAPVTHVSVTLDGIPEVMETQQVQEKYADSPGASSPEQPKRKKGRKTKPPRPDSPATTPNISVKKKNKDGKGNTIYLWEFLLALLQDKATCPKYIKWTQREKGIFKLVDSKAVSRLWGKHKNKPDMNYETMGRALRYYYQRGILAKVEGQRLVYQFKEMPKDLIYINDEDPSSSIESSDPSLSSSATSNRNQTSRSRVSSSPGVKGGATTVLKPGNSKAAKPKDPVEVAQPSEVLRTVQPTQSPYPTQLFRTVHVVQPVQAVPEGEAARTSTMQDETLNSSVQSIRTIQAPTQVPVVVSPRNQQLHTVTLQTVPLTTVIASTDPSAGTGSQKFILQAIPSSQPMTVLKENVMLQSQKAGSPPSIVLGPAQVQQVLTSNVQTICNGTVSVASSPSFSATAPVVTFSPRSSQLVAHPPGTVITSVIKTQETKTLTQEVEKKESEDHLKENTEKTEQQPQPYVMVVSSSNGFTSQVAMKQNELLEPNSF
Chain of SPIB (Q01892 whole entry): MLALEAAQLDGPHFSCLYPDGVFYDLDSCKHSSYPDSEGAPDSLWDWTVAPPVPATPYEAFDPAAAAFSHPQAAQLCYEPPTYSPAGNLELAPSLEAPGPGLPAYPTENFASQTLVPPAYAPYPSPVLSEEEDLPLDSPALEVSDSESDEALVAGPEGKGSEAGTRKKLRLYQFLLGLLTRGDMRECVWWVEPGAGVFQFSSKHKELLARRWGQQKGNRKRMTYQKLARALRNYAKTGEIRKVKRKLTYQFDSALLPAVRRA

As for GTCTTG, the binding signal was 1.02 fold enrichment (6-mer frequency, TF over GST control) with FLI1; 1.02 fold enrichment (6-mer frequency, TF over GST control) in the test with ELK1; 1.11 fold enrichment (6-mer frequency, TF over GST control) in the test with GABPA; 1.05 fold enrichment (6-mer frequency, TF over GST control) with ERG; 1 fold enrichment (6-mer frequency, TF over GST control) with ELF1; 1.09 fold enrichment (6-mer frequency, TF over GST control) in the test with EHF. For the same sequence, the binding signal with SPI1 is 1.01 fold enrichment (6-mer frequency, TF over GST control); in the test with SPIB, 1.04 fold enrichment (6-mer frequency, TF over GST control); with FEV it was 1.01 fold enrichment (6-mer frequency, TF over GST control); with ETV5 it was 1.01 fold enrichment (6-mer frequency, TF over GST control); with SPIC, 1.11 fold enrichment (6-mer frequency, TF over GST control); with ELF4 it was 1.06 fold enrichment (6-mer frequency, TF over GST control). For the same sequence, the binding signal in the test with ERF is 1.15 fold enrichment (6-mer frequency, TF over GST control); in the test with ETV3L, 1.04 fold enrichment (6-mer frequency, TF over GST control); with ETS2, 1 fold enrichment (6-mer frequency, TF over GST control); in the test with SPDEF, 1.05 fold enrichment (6-mer frequency, TF over GST control); with ETV3, 1 fold enrichment (6-mer frequency, TF over GST control).
